High-throughput results (PubChem)
Sampled rows, rich in hits. Any-hit rate of the full collection: about 19%.
KB-3-1 cytotox = KB-3-1 parental cell cytotoxicity. Potency, µM (doses to about 46.1 µM), actives largely listed as cytotoxic. actives 1.4% (n = 400,000). AID 1347075. KB-3-1 viability, CellTiter-Glo ATP luminescence, 72 h; further: nearly all actives have a fitted effect of over 60% in size
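Viability of parental KB-3-1 cells, measured by CellTiter-Glo luminescence, followed a 72 h incubation at 37 °C with pinned compounds in phenol-red-free DMEM containing 10% FBS.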
DT40 TDP1 no CPT = qHTS for Inhibitors of human tyrosyl-DNA phosphodiesterase 1 (TDP1): qHTS in cells in absence of CPT | AID 686978, 2013 | actives 15% (n = 420,000) | DT40 Tdp1-/- hTDP1 cells, no CPT, ATP luminescence, 48 h | Potency, µM (top dose mostly 46.2 µM), without a hit: top-dose activity change, negative = growth inhibition, most hits filed as inhibitors; further: nearly all actives have a fitted effect of over 55% in size
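Cells were dispensed at 400 per well, compounds added by pin tool, plates incubated ≥48 hr at 37 °C, then CellTiter-Glo added for 30 min at room temperature before luminescence reading. Line: DT40 Tdp1-/- complemented with hTDP1; camptothecin omitted.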
HT1080NT lethal = kills 2HG-producing HT-1080-NT fibrosarcoma cells; actives 1.6% (n = 360,000); Potency, µM (top dose mostly 46.1 µM), for inactives: at the top dose activity, negative = less viability, most hits filed as cytotoxic; HT-1080-NT fibrosarcoma viability, CellTiter-Glo ATP luminescence, 48 h; AID 686970;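 further: NT is the 2HG producing partner of a matched IDH1 knockdown line; 0% = DMSO-treated cells and -100% = media-only wells without cells; nearly all actives have a fitted effect of over 55% in size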
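Read-out is CellTiter-Glo luminescence after 10 minutes at room temperature, following 48 hours' compound treatment of HT-1080-NT cells (750 cells/well, RPMI, 5% FBS, 37 degrees C).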
HT1080 IDH1KD tx = toxicity to HT-1080 IDH1 knockdown cells (counter line); HT-1080 IDH1 knockdown viability, ATP luminescence, 48 h; Potency, µM (top dose mostly 46.1 µM), for the others: at the top dose activity, negative = toxicity, hits mostly cytotoxic; actives 2% (n = 360,000); AID 686971;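 further: 0% = DMSO wells and -100% = cell-free medium wells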
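Luminescent ATP read-out (CellTiter-Glo, 10 min at room temperature) after 48 h compound exposure at 37 °C gave viability of IDH1-knockdown HT-1080 cells. Activity was normalised to DMSO and cell-free wells, then fitted as concentration-response curves.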
TDP1 cell CPT = DT40-hTDP1 cell growth loss with CPT | chicken DT40 Tdp1-/-;hTDP1 cells + 20 nM CPT, ATP luminescence, 48 h | Potency, µM (series often up to 46.2 µM), inactives show top-dose activity change, negative = growth inhibition, hits mostly inhibitors | actives 12% (n = 420,000); further: nearly all actives have a fitted effect of over 55% in size
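Chicken DT40 Tdp1-/- cells stably complemented with human TDP1 were seeded at 400 cells/well in medium containing 20 nM camptothecin, exposed to pin-transferred compounds, and grown at 37 °C for at least 48 hr. Viability was read as ATP luminescence.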
KB-V1 cytotox = KB-V1 MDR subline cytotoxicity | KB-V1 MDR cells viability, CellTiter-Glo, 72 h | Potency, µM (highest dose often 46.1 µM), most hits filed as cytotoxic | actives 3.4% (n = 400,000); further: nearly all actives have a fitted effect of over 60% in size
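Readout: CellTiter-Glo luminescence, 10 min after addition. Cells: KB-V1 MDR subline, 72 h at 37 degrees C with compound. Analysis: corrected, normalized data fitted to concentration-effect curves.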
* hit, by the source's call; i = inactive; ? = inconclusive; / = not tested or not shown. The call rests on the fitted dose curve; in most records, active means well fitted curve in the direction sought with a large enough effect; inconclusive means small, poorly fitted or top-dose-only effect, or another doubt; inactive means no such curve, though single readings can be large; an effect the other way counts as inactive or inconclusive. Unless noted, on the % scale 0 is the no-effect control and ±100 the full control effect; potency means the concentration at half of the fitted maximal effect.

SMILES	KB-3-1 cytotox	DT40 TDP1 no CPT	HT1080NT lethal	HT1080 IDH1KD tx	TDP1 cell CPT	KB-V1 cytotox
N#CC1=C(N)C(C#N)(C#N)C(c2cccnc2)C2CN(C(=O)OCc3ccccc3)CC=C12 (centres undefined)	i	?	?	?	16µM*	?
Cc1ccc(S(=O)(=O)N2CCN(C(=O)Cc3ccc4c(c3)OCCO4)CC2)cc1C	i	?	-5%	-7%	?	4.1µM*
CN(C)/C=C/C(=O)c1cnc(-c2ccccn2)s1	?	-2%	2%	12%	5%	i
CCOC(=O)CN(C)C(=O)C1CCCN1C(=O)OC(C)(C)C (centres undefined)	i	-3%	1%	1%	-3%	i
COc1ccc(NC(=S)Nc2ccc(S(=O)(=O)N3CCCCC3)cc2)cc1	i	?	8%	-1%	?	i
Cc1ccc(C)c(C(O)c2ncc(-c3ccc(C(F)(F)F)cc3)[nH]2)c1 (centres undefined)	i	?	?	?	?	i
CCC1CCCCN1C(=O)c1ccc2nc(Cc3ccc(OC)cc3)oc2c1 (centres undefined)	i	?	0%	4%	?	i
Cc1c(Cl)cccc1NC(=O)c1ccc2c(c1)CCN2S(=O)(=O)c1ccccc1	i	?	/	/	?	i
COC(=O)c1ccc(-n2ccnc2)cc1	?	0%	0%	15%	16%	i
CC(C)C(N)c1csc(NC(=O)Nc2cccc(Cl)c2)n1 (centres undefined)	i	21µM*	23µM*	?	?	i
Cc1cccc(C(=O)N2CCC(Cc3ccccc3)CC2)c1[N+](=O)[O-]	i	6.5µM*	-5%	-21%	8.2µM*	?
COc1cc(NC(=O)c2cc([N+](=O)[O-])ccc2NC(=O)CNCc2ccccn2)cc(OC)c1	?	?	-21%	-23%	2%	?
O=C(NNC(=O)c1cccc(Br)c1)Nc1ccc(Cl)cc1	i	?	-15%	0%	23µM*	i
COc1cccc(CNC(=O)N2CCN(c3ccccc3)CC2)c1	i	?	10%	13%	4%	i
O=C(c1ccc(Nc2nc3ccccc3n3nnnc23)cc1)N1CCN(c2ccc(F)cc2)CC1	i	9.2µM*	/	/	10µM*	i
O=C(COc1ccc(F)cc1)N/N=C/c1cccc2cccnc12	i	16µM*	-29%	?	21µM*	i
COc1cc2c(cc1OC)CN(C(=O)CN1CCN(S(=O)(=O)c3ccccc3)CC1)CC2	i	?	18%	25%	?	i
COc1ccc(CCN2CN(S(=O)(=O)c3ccccc3)c3nc4ccccc4nc32)cc1	i	18µM*	-5%	-2%	?	?
O=[N+]([O-])c1ccc(N2CCN(c3ccc(O)cc3)CC2)cn1	i	?	?	?	?	?
Fc1ccc(-c2cc(C(F)(F)F)nc(N3CCCCC3)n2)cc1	i	5%	0%	-1%	-44%	i
CCN(C[C@H]1N[C@@](Cc2ccccc2)(C(=O)OC)[C@H]2C(=O)N(Cc3ccccc3)C(=O)[C@@H]12)S(=O)(=O)c1ccc(OC(F)(F)F)cc1	i	?	12%	4%	?	?
O=C(NCCCCc1ccccc1)c1cccc(NC(=O)C2CCCCC2)c1	i	26µM*	-10%	-8%	?	i
COc1ccc(C(=O)Nc2ccc(-c3cc4ccccc4oc3=O)c(C)c2)cc1Br	i	?	/	/	?	?
CSCC[C@H](NS(=O)(=O)c1ccc(C)cc1)C(=O)N1CCC(C(=O)N[C@H](C(=O)O)c2ccccc2)CC1	i	0%	13%	4%	13%	i
CCCCCCCN1C(N(C)C)=NC[C@@H]1Cc1ccccc1	i	9.2µM*	?	?	12µM*	i
SMILES	KB-3-1 cytotox	DT40 TDP1 no CPT	HT1080NT lethal	HT1080 IDH1KD tx	TDP1 cell CPT	KB-V1 cytotox
c1ccc2c(Nc3nc(N4CCOCC4)c4ccccc4n3)cccc2c1	?	23µM*	21µM*	15µM*	13µM*	?
CC(O)(c1ccc(F)c(F)c1)c1nc(-c2cccc(F)c2)cs1 (centres undefined)	i	?	?	?	?	i
CCOc1ccc(N(CC(=O)Nc2ccccc2C)S(=O)(=O)c2c(C)noc2C)cc1	5.8µM*	2.9µM*	4.6µM*	3.7µM*	4.6µM*	?
C[C@H](NC(=O)[C@@H]1CCCN1C(=O)[C@@H]1CCCN1C(=O)OC(C)(C)C)c1ccccc1	i	-6%	24%	17%	?	i
CN(c1ccc(OCC(=O)OCC(=O)c2c(N)n(C)c(=O)n(C)c2=O)cc1)S(=O)(=O)c1ccc2ccccc2c1	i	?	4%	7%	?	i
O=C(NNC(=O)c1ccc(S(=O)(=O)N2CCCCC2)cc1)c1ccc(F)cc1	i	-13%	12%	-6%	-2%	i
Cc1ccc(C)c(N2CCN(S(=O)(=O)c3cc(-c4cc(C)no4)ccc3C)CC2)c1	i	16µM*	/	/	?	i
CC1CCCN(S(=O)(=O)c2ccc(NC(=O)CN3CCCCC3)cc2)C1 (centres undefined)	i	-24%	-1%	2%	-26%	i
COCCCN(C(=O)Cc1csc(-c2cccc(Cl)c2)n1)c1c(N)n(Cc2ccccc2)c(=O)[nH]c1=O	i	?	0%	-2%	?	i
CC1CCCC(NC(=S)NC(=O)c2ccccc2Br)C1C (centres undefined)	26µM*	?	0%	4%	?	16µM*
NC(=O)CN1CCN(c2ccccc2F)CC1	i	-13%	-1%	12%	7%	i
CCc1ccc(NCCC(=O)c2ccc(Cl)cc2)cc1	i	16µM*	0%	-5%	21µM*	i
O=C(Cc1ccccc1)Nc1cc(Cl)ccc1Sc1ccccc1	i	?	6%	26%	-1%	18µM*
